The values that follow come from ChEMBL document CHEMBL1961873, “Compounds: GSK PKIS; Assays: Nanosyn kinase panel” (2012).

In experiment [1] the target is Mitogen-activated protein kinase kinase kinase kinase 4 (Homo sapiens) (UniProt O95819). Conditions: at 1 µM.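 Note: reported figure is an averaged inhibition value.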
The target of experiment [2] is Dual specificity mitogen-activated protein kinase kinase 1 (Homo sapiens) (UniProt Q02750). As to conditions: at 0.1 µM.
Experiment [3] has the same target. As to conditions: at 1 µM.
In experiment [4] the target is Misshapen-like kinase 1 (Homo sapiens) (UniProt Q8N4C8). Conditions: at 0.1 µM.
The target is the same in experiment [5]. As to conditions: at 1 µM.
Experiment [6] has as its target T1, Serine/threonine-protein kinase 4 (Homo sapiens) (UniProt Q13043).
T1 sequence (whole entry): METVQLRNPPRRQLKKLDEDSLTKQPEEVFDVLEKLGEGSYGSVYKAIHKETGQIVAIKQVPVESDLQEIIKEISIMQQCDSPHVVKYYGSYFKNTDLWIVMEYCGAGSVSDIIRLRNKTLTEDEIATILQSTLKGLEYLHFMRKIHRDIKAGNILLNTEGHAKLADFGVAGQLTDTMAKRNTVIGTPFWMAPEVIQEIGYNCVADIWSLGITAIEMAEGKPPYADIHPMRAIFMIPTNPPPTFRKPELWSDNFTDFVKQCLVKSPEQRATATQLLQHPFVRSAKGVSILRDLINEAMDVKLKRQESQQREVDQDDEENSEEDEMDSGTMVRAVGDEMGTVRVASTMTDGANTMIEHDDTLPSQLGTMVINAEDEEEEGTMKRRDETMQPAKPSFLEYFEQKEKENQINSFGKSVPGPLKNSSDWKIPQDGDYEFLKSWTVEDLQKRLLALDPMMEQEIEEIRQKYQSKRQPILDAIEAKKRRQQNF
Conditions: at 0.1 µM.

In experiment [7] the target is T1, Serine/threonine-protein kinase 4 (Homo sapiens). As to conditions: at 1 µM.
Experiment [8] deals with T2, Serine/threonine-protein kinase 3 (Homo sapiens) (UniProt Q13188).
T2 sequence (whole entry): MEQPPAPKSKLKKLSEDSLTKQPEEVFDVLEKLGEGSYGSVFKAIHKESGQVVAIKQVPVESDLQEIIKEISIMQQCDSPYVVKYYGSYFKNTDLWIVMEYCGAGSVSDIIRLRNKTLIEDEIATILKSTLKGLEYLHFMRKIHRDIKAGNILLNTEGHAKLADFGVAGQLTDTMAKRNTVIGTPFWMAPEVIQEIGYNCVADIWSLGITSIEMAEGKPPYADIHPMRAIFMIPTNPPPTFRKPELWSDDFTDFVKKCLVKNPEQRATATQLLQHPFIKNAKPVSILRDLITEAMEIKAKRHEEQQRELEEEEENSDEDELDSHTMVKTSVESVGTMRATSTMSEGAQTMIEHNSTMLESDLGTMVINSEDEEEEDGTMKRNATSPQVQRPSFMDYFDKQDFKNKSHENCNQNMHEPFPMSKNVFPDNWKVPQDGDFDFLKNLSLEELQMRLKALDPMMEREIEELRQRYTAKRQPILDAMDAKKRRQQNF
As to conditions: at 0.1 µM.

Experiment [9] has as its target T2, Serine/threonine-protein kinase 3 (Homo sapiens). As to conditions: at 1 µM.
Experiment [10] concerns the target Serine/threonine-protein kinase 26 (Homo sapiens) (UniProt Q9P289). As to conditions: at 0.1 µM.

Sequence of Mitogen-activated protein kinase kinase kinase kinase 4 (Homo sapiens) (O95819 2-1239 limits assumed): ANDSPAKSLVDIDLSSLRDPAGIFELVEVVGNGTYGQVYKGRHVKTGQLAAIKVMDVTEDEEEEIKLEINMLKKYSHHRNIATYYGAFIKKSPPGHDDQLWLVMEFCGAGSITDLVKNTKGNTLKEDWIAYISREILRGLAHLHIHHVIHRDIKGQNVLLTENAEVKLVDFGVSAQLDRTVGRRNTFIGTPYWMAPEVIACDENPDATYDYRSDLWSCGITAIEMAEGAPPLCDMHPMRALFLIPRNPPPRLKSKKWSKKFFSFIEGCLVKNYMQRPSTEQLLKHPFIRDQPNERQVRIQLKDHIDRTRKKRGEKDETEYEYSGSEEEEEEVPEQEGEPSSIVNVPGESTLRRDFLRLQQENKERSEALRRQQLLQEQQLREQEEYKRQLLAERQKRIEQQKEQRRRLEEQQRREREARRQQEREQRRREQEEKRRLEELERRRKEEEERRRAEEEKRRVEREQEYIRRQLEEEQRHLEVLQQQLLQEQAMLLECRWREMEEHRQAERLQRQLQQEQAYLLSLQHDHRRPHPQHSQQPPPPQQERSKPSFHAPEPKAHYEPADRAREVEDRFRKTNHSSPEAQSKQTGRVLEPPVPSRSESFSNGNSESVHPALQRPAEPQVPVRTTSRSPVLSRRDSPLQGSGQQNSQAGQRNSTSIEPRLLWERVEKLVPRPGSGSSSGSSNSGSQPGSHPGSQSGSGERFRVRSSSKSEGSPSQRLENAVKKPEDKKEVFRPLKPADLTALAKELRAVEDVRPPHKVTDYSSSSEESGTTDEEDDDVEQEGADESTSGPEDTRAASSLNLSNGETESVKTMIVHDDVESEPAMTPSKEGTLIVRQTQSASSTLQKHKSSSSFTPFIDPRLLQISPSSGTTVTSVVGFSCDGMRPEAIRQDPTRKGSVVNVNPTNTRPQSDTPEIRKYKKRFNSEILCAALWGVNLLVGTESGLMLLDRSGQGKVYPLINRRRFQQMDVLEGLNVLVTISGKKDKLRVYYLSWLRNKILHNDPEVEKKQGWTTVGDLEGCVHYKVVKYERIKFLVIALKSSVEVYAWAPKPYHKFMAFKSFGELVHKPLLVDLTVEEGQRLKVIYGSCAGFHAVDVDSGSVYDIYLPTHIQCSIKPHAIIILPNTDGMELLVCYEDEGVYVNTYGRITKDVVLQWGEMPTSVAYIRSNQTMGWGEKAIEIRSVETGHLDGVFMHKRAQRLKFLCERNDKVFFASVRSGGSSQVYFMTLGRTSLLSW
Sequence of Serine/threonine-protein kinase 26 (Homo sapiens) (Q9P289 2-416 limits assumed): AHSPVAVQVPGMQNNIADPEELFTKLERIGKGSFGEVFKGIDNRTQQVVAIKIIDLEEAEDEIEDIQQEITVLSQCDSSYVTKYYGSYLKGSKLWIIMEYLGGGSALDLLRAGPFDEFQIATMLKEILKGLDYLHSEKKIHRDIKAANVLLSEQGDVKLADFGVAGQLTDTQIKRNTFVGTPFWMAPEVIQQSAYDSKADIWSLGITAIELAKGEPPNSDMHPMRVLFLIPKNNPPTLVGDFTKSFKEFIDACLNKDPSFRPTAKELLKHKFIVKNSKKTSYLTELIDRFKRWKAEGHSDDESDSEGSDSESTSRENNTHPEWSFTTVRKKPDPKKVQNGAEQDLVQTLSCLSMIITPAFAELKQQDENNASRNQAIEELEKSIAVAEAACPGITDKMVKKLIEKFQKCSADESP
Sequence of Dual specificity mitogen-activated protein kinase kinase 1 (Homo sapiens) (Q02750 whole entry): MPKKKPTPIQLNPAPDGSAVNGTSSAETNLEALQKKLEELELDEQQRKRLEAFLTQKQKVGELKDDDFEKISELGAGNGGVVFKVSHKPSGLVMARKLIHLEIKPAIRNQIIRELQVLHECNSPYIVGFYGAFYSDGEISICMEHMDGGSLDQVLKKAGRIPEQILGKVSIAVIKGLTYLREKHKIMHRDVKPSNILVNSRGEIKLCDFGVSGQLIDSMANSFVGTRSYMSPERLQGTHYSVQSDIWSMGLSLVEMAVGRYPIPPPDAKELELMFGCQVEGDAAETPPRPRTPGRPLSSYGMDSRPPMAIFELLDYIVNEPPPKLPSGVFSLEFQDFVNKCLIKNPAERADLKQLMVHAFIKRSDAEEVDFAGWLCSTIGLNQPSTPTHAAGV
Sequence of Misshapen-like kinase 1 (Homo sapiens) (Q8N4C8 whole entry, looked up): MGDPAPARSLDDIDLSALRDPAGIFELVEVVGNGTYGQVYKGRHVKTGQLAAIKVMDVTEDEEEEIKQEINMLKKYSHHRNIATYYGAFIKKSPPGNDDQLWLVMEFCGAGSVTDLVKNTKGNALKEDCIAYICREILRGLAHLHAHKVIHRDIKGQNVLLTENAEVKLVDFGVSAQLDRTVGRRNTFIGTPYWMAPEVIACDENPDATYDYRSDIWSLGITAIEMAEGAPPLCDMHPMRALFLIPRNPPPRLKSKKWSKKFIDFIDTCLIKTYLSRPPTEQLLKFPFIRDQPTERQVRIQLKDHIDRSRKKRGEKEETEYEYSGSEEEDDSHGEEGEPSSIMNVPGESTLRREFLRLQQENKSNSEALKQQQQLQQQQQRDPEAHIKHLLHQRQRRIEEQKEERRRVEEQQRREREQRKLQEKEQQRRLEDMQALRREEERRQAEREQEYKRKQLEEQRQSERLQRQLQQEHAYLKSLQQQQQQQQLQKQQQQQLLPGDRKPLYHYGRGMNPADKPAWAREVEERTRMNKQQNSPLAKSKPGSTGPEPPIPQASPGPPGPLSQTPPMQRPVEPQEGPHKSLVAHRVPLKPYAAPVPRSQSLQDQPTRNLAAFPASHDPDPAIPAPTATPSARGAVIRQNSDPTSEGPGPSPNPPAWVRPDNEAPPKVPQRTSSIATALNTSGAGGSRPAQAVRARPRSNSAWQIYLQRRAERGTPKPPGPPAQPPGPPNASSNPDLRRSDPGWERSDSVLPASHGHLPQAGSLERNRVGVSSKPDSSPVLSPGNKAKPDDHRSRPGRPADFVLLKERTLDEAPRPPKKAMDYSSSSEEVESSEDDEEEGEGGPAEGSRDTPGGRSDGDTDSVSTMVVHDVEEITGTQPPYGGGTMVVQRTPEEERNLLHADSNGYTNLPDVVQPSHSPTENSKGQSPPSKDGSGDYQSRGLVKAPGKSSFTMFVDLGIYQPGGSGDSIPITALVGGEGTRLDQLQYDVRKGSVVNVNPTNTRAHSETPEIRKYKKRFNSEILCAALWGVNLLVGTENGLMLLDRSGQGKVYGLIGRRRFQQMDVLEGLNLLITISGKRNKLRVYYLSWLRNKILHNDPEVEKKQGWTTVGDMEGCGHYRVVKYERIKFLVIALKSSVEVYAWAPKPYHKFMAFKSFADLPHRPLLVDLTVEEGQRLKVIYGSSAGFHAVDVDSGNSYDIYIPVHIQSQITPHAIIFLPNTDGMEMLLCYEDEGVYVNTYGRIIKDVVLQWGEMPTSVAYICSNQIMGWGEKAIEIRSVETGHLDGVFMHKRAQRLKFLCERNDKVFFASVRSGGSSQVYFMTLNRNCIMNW

As usually defined, the inhibition is the change of the read-out against control, counted positive when it falls. `COc1ccc2cc(-c3c(-c4ccncc4)nc(-c4ccc([S+](C)[O-])cc4)n3C)ccc2c1` (stereo not given): the inhibition is 8.42% in experiment [1]; 4.05% in [2]; 3.39% in experiment [3]; 3.38% in experiment [4]; 9.34% in [5]; 4.01% in experiment [6]. Also, the inhibition in experiment [7] is 4.79%; in experiment [8] it was 6.01%; in experiment [9], 8.09%; in experiment [10] it was -0.63%.

For `Cc1cc(O)cc(C)c1/C=C/c1cncc(-c2nn[nH]n2)c1`, the inhibition was 25.3% in experiment [1]; 6.51% in experiment [2]; 5.24% in [3]; 9.23% in [4]; 21.7% in experiment [5]; 3.48% in [6]. The inhibition in experiment [7] was 9.22%; in [8], 4.45%; in experiment [9], 10.7%; in [10], -1.84%.

For the molecule `CCCN1CCC(Oc2cc(Nc3nc(Nc4cccc(F)c4C(N)=O)c4cc[nH]c4n3)c(OC)cc2Cl)CC1`, the inhibition in experiment [1] was 3.64%; in experiment [2], 0.84%; in experiment [3] it was 20.6%; in [4], 1%; in experiment [5], 1.71%; in experiment [6], -0.56%. The inhibition in [7] is 1.54%; in experiment [8], -0.96%; in experiment [9], 0.14%; in [10] it was 1.68%.

Take `NCc1ccc(-c2nc(-c3ccc(Cl)c(O)c3)c(-c3ccncc3)[nH]2)cc1`: the inhibition turned out to be 17.2% in [1]; 0.8% in experiment [2]; 2.23% in experiment [3]; 4.99% in experiment [4]; 14.1% in [5]; 0.18% in [6]. Further, the inhibition in experiment [7] is 0.25%; in [8], -1%; in [9], -1.23%; in experiment [10], 0.12%.

For `CC(C)=Cc1cccc2c1/C(=N/Nc1ccc(S(N)(=O)=O)cc1)C(=O)N2`, the inhibition in [1] was 31.3%; in [2] it was 0.02%; in [3], 2.23%; in [4], 3.63%; in experiment [5], 25.1%; in experiment [6], 66.6%. Besides, the inhibition is 84.5% in experiment [7], 52.6% in [8], 82.4% in experiment [9] and 4.55% in experiment [10].

Consider `CN(C)c1cc2c(Nc3ccc4nc(Cc5ccccc5)[nH]c4c3)ncnc2cn1`, for which the inhibition in experiment [1] turned out to be 9.42%; in experiment [2] it was 6.17%; in [3] it was 5.42%; in [4], 8.81%; in [5], 9.2%; in experiment [6], 4.35%. The inhibition in experiment [7] is 3.57%; in [8], 4.95%; in experiment [9], 2.18%; in experiment [10] it was -1.17%.

With `CS(=O)(=O)CCNCc1ccc(-c2ccc3ncnc(Nc4ccc(OCc5cccc(F)c5)c(C(F)(F)F)c4)c3c2)o1`, the inhibition in experiment [1] is 8.1%; in [2], 5.38%; in experiment [3], 4.64%; in experiment [4], 4.62%; in experiment [5] it was 7.1%; in experiment [6], 3.92%. Moreover, the inhibition in experiment [7] is 5.23%; in experiment [8], 3.56%; in experiment [9], 4.74%; in [10], -1.09%.

On to `N#Cc1c(NC(=O)c2cccc3ccccc23)sc2c1CCCC2`, for which the inhibition in experiment [1] was found to be 13.8%; in [2] it was 3.76%; in experiment [3] it was 3.46%; in experiment [4], 5.15%; in experiment [5] it was 11.1%; in experiment [6], 3.4%. For the same molecule, the inhibition in [7] was 4.3%; in experiment [8] it was 2.39%; in experiment [9], 3.8%; in [10] it was -1.1%.

For the molecule `COc1ccc(COc2ccc(Cc3cnc(N)nc3N)cc2OC)cc1`, the inhibition in experiment [1] came to 6.03%; in experiment [2], 1.66%; in experiment [3] it was 0.97%; in experiment [4] it was 0.71%; in experiment [5] it was 4.81%; in [6], 4.51%. Further, the inhibition in experiment [7] turned out to be 4.23%; in [8], 3.88%; in [9] it was 3.04%; in experiment [10] it was 3.22%.

As to `CC1=C(C(=O)Nc2ccc3[nH]ncc3c2)C(c2ccc3ccccc3c2)CC(=O)N1` (stereo not given), the inhibition came to 3.73% in experiment [1]; 8.09% in [2]; 44.4% in experiment [3]; 4.56% in experiment [4]; 3.98% in experiment [5]; 3.56% in experiment [6]. In addition, the inhibition was 12.2% in experiment [7], 3.29% in experiment [8], 9.79% in [9] and -0.11% in experiment [10].

As for `c1cnn2ncc(-c3ccnc(Nc4ccc5c(c4)OCCO5)n3)c2c1`, the inhibition in [1] came to 51.5%; in experiment [2], 7.35%; in [3], 27.8%; in [4], 9.95%; in experiment [5], 40.4%; in [6], 7.88%. For the same molecule, the inhibition was 19.1% in [7], 7.54% in experiment [8], 16.1% in experiment [9] and -1.31% in experiment [10].

Regarding `CS(=O)(=O)CCNCc1nc(-c2ccc3ncnc(Nc4ccc(F)c(Cl)c4)c3c2)cs1`, the inhibition was 4.84% in [1]; 1.19% in experiment [2]; 2.66% in experiment [3]; 2.93% in experiment [4]; 3.2% in [5]; 4.8% in experiment [6]. Moreover, the inhibition worked out at 6.35% in experiment [7], 5.67% in experiment [8], 4.59% in [9] and 2.56% in experiment [10].

`O=C1NC(=O)C(c2ccccc2Cl)=C1Nc1cccc(O)c1`: the inhibition in experiment [1] was determined as 6.87%; in experiment [2] it was 1.44%; in [3], 1.89%; in experiment [4], 3.8%; in experiment [5] it was 5.96%; in experiment [6], 7.3%. Moreover, the inhibition was 27.2% in experiment [7], 7.12% in experiment [8], 22.5% in experiment [9] and -0.62% in experiment [10].

For `Fc1cccc(COc2ccc(Nc3ncnc4sc(-c5cccs5)cc34)cc2Cl)c1`, the inhibition came out at 6.34% in experiment [1]; 2.3% in [2]; 4% in experiment [3]; 1.45% in experiment [4]; 2.51% in experiment [5]; 0.07% in [6]. The inhibition in [7] is 0.3%; in [8] it was -1.67%; in experiment [9] it was -0.19%; in [10], -0.02%.

In the case of `O=C1NC(=O)C(c2ccc(Cl)cc2)=C1Nc1ccc(Cl)c(C(=O)O)c1`, the inhibition was 0.73% in experiment [1]; -2.44% in experiment [2]; -3.36% in experiment [3]; -0.82% in experiment [4]; -0.69% in experiment [5]; -1.86% in experiment [6]. The inhibition is -3.6% in experiment [7], -2.71% in [8], -2.5% in experiment [9] and -0.06% in experiment [10].

For the molecule `O=C1Nc2ccc(C(=O)c3ccco3)cc2C1=Cc1cc(Cl)c(O)c(Cl)c1`, the inhibition stood at 75.8% in experiment [1]; 2.93% in experiment [2]; 9.42% in [3]; 18.1% in experiment [4]; 61.8% in experiment [5]; 21.7% in [6]. Besides, the inhibition in experiment [7] was determined as 66.8%; in [8], 20.4%; in experiment [9], 65.3%; in experiment [10], 3.9%.

Consider `CCn1c(-c2nonc2N)nc2cncc(C(=O)N3CC[C@H](N)C3)c21`, for which the inhibition is 5.7% in experiment [1]; 6.85% in experiment [2]; 6.13% in [3]; 7.01% in experiment [4]; 6.82% in [5]; 3.69% in experiment [6]. The inhibition was 4.11% in experiment [7], 4.28% in experiment [8], 4.87% in [9] and -0.5% in experiment [10].

As to `NS(=O)(=O)c1ccc(N/N=C2\C(=O)Nc3ccc(C(=O)NCCc4c[nH]cn4)cc32)cc1`, the inhibition came out at 40% in experiment [1]; 6.81% in experiment [2]; 16.3% in experiment [3]; 11.2% in experiment [4]; 32.6% in experiment [5]; 56.3% in experiment [6]. The inhibition in [7] is 86.7%; in [8] it was 46.5%; in [9], 83.5%; in [10], -0.45%.

For `CCCN1CCC=C(c2ccc(Nc3nc(Nc4ccccc4C(N)=O)c4cc[nH]c4n3)c(C)c2)C1`, the inhibition in experiment [1] was 65.3%; in experiment [2] it was 7.02%; in [3], 28.7%; in [4] it was 14.8%; in experiment [5], 55.2%; in experiment [6], 9.53%. Moreover, the inhibition in experiment [7] is 42.5%; in experiment [8] it was 5.37%; in experiment [9], 21.2%; in [10] it was -2.63%.

In the case of `CNC(=O)c1cncc(/C=C/c2c(Cl)cccc2Cl)c1`, the inhibition in [1] was determined as 23%; in experiment [2] it was 1.66%; in [3], 1.76%; in [4], 7.96%; in [5], 19.3%; in [6], 3.04%. Besides, the inhibition in experiment [7] is 7.53%; in experiment [8] it was 4.32%; in experiment [9] it was 8.47%; in experiment [10], -1.2%.
